Reference: PubChem BioAssay AID1159580 (chemical genetic matrix, 2015)
Out of some 5,500 compounds screened, about 2,000 (36%) were called active. Inconclusive results (about 18%) are left out. Rule as the data show it: active = normalized growth mostly below about 0.91 (no sharp cut-off); inconclusive = no clear call, values can overlap the other calls; inactive = mostly above about 0.92. Some of the results follow.

Assay: chemical genetic growth profiling, strain panel (AID 1159580);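 also: tested at 20 µM; growth read once vehicle control cultures reached saturation at 30 °C; 1 = growth at the plate median or of vehicle wells; lower values mean less growth of the strain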
Conditions: growth OD

Measured: normalized growth

CC(=O)OCC(OC(C)=O)C(OC(C)=O)C(OC(C)=O)C(OC(C)=O)C(COC(C)=O)OC(C)=O (stereo not given)
inactive: S. cerevisiae deletion strains, locus YAL021C, strain ccr4, stronger effect = lower value 0.998 | S. cerevisiae deletion strains, locus YAL026C, strain drs2, stronger effect = lower value 0.993 | S. cerevisiae deletion strains, locus YAL030W, strain snc1, stronger effect = lower value 0.994 | S. cerevisiae deletion strains, locus YBL061C, strain skt5, stronger effect = lower value 0.985 | S. cerevisiae deletion strains, locus YBR009C, strain hhf1, stronger effect = lower value 0.994 | S. cerevisiae deletion strains, locus YBR021W, strain FUR4, stronger effect = lower value 1.01 | S. cerevisiae deletion strains, locus YBR023C, strain chs3, stronger effect = lower value 0.99 | S. cerevisiae deletion strains, locus YBR171W, strain sec66, stronger effect = lower value 0.985 | S. cerevisiae deletion strains, locus YBR229C, strain ROT2, stronger effect = lower value 0.996 | S. cerevisiae deletion strains, locus YBR231C, strain swc5, stronger effect = lower value 0.989 | S. cerevisiae deletion strains, locus YBR279W, strain paf1, stronger effect = lower value 0.994 | S. cerevisiae deletion strains, locus YCL011C, strain gbp2, stronger effect = lower value 0.996 | S. cerevisiae deletion strains, locus YCL016C, strain dcc1, stronger effect = lower value 0.994 | S. cerevisiae deletion strains, locus YCL029C, strain bik1, stronger effect = lower value 0.984 | S. cerevisiae deletion strains, locus YCL061C, strain MRC1, stronger effect = lower value 0.992 | S. cerevisiae deletion strains, locus YCL069W, strain vba3, stronger effect = lower value 0.999 | S. cerevisiae deletion strains, locus YCR088W, strain abp1, stronger effect = lower value 0.991 | S. cerevisiae deletion strains, locus YDL005C, strain med2, stronger effect = lower value 0.989 | S. cerevisiae deletion strains, locus YDL035C, strain GPR1, stronger effect = lower value 1.07 | S. cerevisiae deletion strains, locus YDL040C, strain nat1, stronger effect = lower value 0.98 | S. cerevisiae deletion strains, locus YDL074C, strain BRE1, stronger effect = lower value 1.09 | S. cerevisiae deletion strains, locus YDL101C, strain DUN1, stronger effect = lower value 1 | S. cerevisiae deletion strains, locus YDL185W, strain tfp1, stronger effect = lower value 0.991 | S. cerevisiae deletion strains, locus YDL192W, strain arf1, stronger effect = lower value 1.02 | S. cerevisiae deletion strains, locus YDR001C, strain nth1, stronger effect = lower value 0.99 | S. cerevisiae deletion strains, locus YDR069C, strain doa4, stronger effect = lower value 0.986 | S. cerevisiae deletion strains, locus YDR101C, strain arx1, stronger effect = lower value 1.01 | S. cerevisiae deletion strains, locus YDR137W, strain rgp1, stronger effect = lower value 1.01 | S. cerevisiae deletion strains, locus YDR150W, strain NUM1, stronger effect = lower value 1.01 | S. cerevisiae deletion strains, locus YDR159W, strain sac3, stronger effect = lower value 0.979 | S. cerevisiae deletion strains, locus YDR162C, strain NBP2, stronger effect = lower value 1.03 | S. cerevisiae deletion strains, locus YDR195W, strain ref2 0.943 | S. cerevisiae deletion strains, locus YDR297W, strain sur2, stronger effect = lower value 0.992 | S. cerevisiae deletion strains, locus YDR318W, strain mcm21, stronger effect = lower value 0.999 | S. cerevisiae deletion strains, locus YDR334W, strain swr1, stronger effect = lower value 0.983 | S. cerevisiae deletion strains, locus YDR335W, strain msn5, stronger effect = lower value 0.986 | S. cerevisiae deletion strains, locus YDR388W, stronger effect = lower value 0.983 | S. cerevisiae deletion strains, locus YDR392W, strain spt3, stronger effect = lower value 0.99 | S. cerevisiae deletion strains, locus YDR502C, strain sam2, stronger effect = lower value 0.998 | S. cerevisiae deletion strains, locus YEL003W, strain gim4, stronger effect = lower value 0.993 | S. cerevisiae deletion strains, locus YEL037C, strain rad23, stronger effect = lower value 0.989 | S. cerevisiae deletion strains, locus YEL061C, strain CIN8 (second series), stronger effect = lower value 0.979 | S. cerevisiae deletion strains, locus YER015W, strain faa2, stronger effect = lower value 0.992 | S. cerevisiae deletion strains, locus YER016W, strain bim1, stronger effect = lower value 0.988 | S. cerevisiae deletion strains, locus YER110C, stronger effect = lower value 0.963 | S. cerevisiae deletion strains, locus YER111C, strain swi4, stronger effect = lower value 0.985 | S. cerevisiae deletion strains, locus YER155C, strain BEM2 (second series), stronger effect = lower value 0.981 | S. cerevisiae deletion strains, locus YER155C, strain BEM2, stronger effect = lower value 0.972 | S. cerevisiae deletion strains, locus YER167W, strain BCK2, stronger effect = lower value 1.01 | S. cerevisiae deletion strains, locus YFR010W, strain ubp6, stronger effect = lower value 0.989 | S. cerevisiae deletion strains, locus YGL078C, strain dbp3, stronger effect = lower value 0.976 | S. cerevisiae deletion strains, locus YGL086W, strain mad1, stronger effect = lower value 1 | S. cerevisiae deletion strains, locus YGL167C, strain pmr1, stronger effect = lower value 0.998 | S. cerevisiae deletion strains, locus YGL173C, strain kem1, stronger effect = lower value 0.991 | S. cerevisiae deletion strains, locus YGL227W, strain vid30, stronger effect = lower value 0.99 | S. cerevisiae deletion strains, locus YGL240W, strain doc1, stronger effect = lower value 0.998 | S. cerevisiae deletion strains, locus YGL248W, strain PDE1, stronger effect = lower value 1.03 | S. cerevisiae deletion strains, locus YGL253W, strain hxk2, stronger effect = lower value 0.984 | S. cerevisiae deletion strains, locus YGR078C, strain PAC10, stronger effect = lower value 1.02 | S. cerevisiae deletion strains, locus YGR135W, strain pre9, stronger effect = lower value 0.964 | S. cerevisiae deletion strains, locus YGR252W, strain gcn5, stronger effect = lower value 0.996 | S. cerevisiae deletion strains, locus YHR013C, strain ard1, stronger effect = lower value 0.964 | S. cerevisiae deletion strains, locus YHR027C, strain rpn1, stronger effect = lower value 0.995 | S. cerevisiae deletion strains, locus YHR030C, strain SLT2, stronger effect = lower value 1.01 | S. cerevisiae deletion strains, locus YHR079C, strain IRE1 (second series), stronger effect = lower value 0.987 | S. cerevisiae deletion strains, locus YHR094C, strain hxt1, stronger effect = lower value 0.987 | S. cerevisiae deletion strains, locus YHR129C, strain ARP1, stronger effect = lower value 1 | S. cerevisiae deletion strains, locus YHR142W, strain chs7, stronger effect = lower value 0.983 | S. cerevisiae deletion strains, locus YHR200W, strain rpn10, stronger effect = lower value 0.986 | S. cerevisiae deletion strains, locus YIL066C, strain RNR3, stronger effect = lower value 1.02 | S. cerevisiae deletion strains, locus YIL073C, strain SPO22, stronger effect = lower value 1.06 | S. cerevisiae deletion strains, locus YIL125W, strain kgd1, stronger effect = lower value 0.976 | S. cerevisiae deletion strains, locus YIR030C, strain dcg1, stronger effect = lower value 0.978 | S. cerevisiae deletion strains, locus YJL092W, strain hpr5, stronger effect = lower value 0.998 | S. cerevisiae deletion strains, locus YJL095W, strain BCK1 (second series), stronger effect = lower value 0.985 | S. cerevisiae deletion strains, locus YJL095W, strain BCK1, stronger effect = lower value 1.05 | S. cerevisiae deletion strains, locus YJL115W, strain asf1, stronger effect = lower value 0.975 | S. cerevisiae deletion strains, locus YJL129C, strain trk1, stronger effect = lower value 0.988 | S. cerevisiae deletion strains, locus YJL134W, strain LCB3, stronger effect = lower value 1 | S. cerevisiae deletion strains, locus YJL154C, strain vps35, stronger effect = lower value 0.986 | S. cerevisiae deletion strains, locus YJL164C, strain tpk1, stronger effect = lower value 0.986 | S. cerevisiae deletion strains, locus YJL166W, strain qcr8, stronger effect = lower value 0.993 | S. cerevisiae deletion strains, locus YJL168C, strain set2, stronger effect = lower value 0.98 | S. cerevisiae deletion strains, locus YJL187C, strain SWE1 (second series), stronger effect = lower value 1.02 | S. cerevisiae deletion strains, locus YJL187C, strain SWE1, stronger effect = lower value 1 | S. cerevisiae deletion strains, locus YJR043C, strain POL32, stronger effect = lower value 1.07 | S. cerevisiae deletion strains, locus YKL009W, strain mrt4, stronger effect = lower value 1.01 | S. cerevisiae deletion strains, locus YKL068W, stronger effect = lower value 0.995 | S. cerevisiae deletion strains, locus YKL085W, strain MDH1 (second series), stronger effect = lower value 0.992 | S. cerevisiae deletion strains, locus YKL085W, strain MDH1, stronger effect = lower value 0.992 | S. cerevisiae deletion strains, locus YKL160W, strain elf1, stronger effect = lower value 0.997 | S. cerevisiae deletion strains, locus YKR001C, strain vps1, stronger effect = lower value 1.04 | S. cerevisiae deletion strains, locus YKR026C, strain gcn3, stronger effect = lower value 0.999 | S. cerevisiae deletion strains, locus YKR091W, strain srl3, stronger effect = lower value 0.991 | S. cerevisiae deletion strains, locus YLL001W, strain dnm1, stronger effect = lower value 0.989 | S. cerevisiae deletion strains, locus YLL026W, stronger effect = lower value 0.994 | S. cerevisiae deletion strains, locus YLL041C, strain sdh2, stronger effect = lower value 0.995 | S. cerevisiae deletion strains, locus YLR027C, strain aat2, stronger effect = lower value 0.995 | S. cerevisiae deletion strains, locus YLR039C, strain RIC1, stronger effect = lower value 1.2 | S. cerevisiae deletion strains, locus YLR058C, strain SHM2, stronger effect = lower value 1.02 | S. cerevisiae deletion strains, locus YLR102C, strain apc9, stronger effect = lower value 0.975 | S. cerevisiae deletion strains, locus YLR221C, strain rsa3, stronger effect = lower value 0.999 | S. cerevisiae deletion strains, locus YLR258W, strain gsy2, stronger effect = lower value 0.994 | S. cerevisiae deletion strains, locus YLR262C, strain YPT6 (second series), stronger effect = lower value 1.01 | S. cerevisiae deletion strains, locus YLR268W, strain sec22, stronger effect = lower value 1.04 | S. cerevisiae deletion strains, locus YLR320W, strain mms22, stronger effect = lower value 0.992 | S. cerevisiae deletion strains, locus YLR330W, strain CHS5, stronger effect = lower value 1 | S. cerevisiae deletion strains, locus YLR342W, strain FKS1, stronger effect = lower value 0.987 | S. cerevisiae deletion strains, locus YLR357W, strain rsc2, stronger effect = lower value 0.982 | S. cerevisiae deletion strains, locus YLR370C, strain arc18, stronger effect = lower value 0.99 | S. cerevisiae deletion strains, locus YLR371W, strain rom2, stronger effect = lower value 0.989 | S. cerevisiae deletion strains, locus YLR384C, strain iki3, stronger effect = lower value 1 | S. cerevisiae deletion strains, locus YLR418C, strain cdc73, stronger effect = lower value 1.01 | S. cerevisiae deletion strains, locus YML016C, strain PPZ1, stronger effect = lower value 1.01 | S. cerevisiae deletion strains, locus YML032C, strain rad52, stronger effect = lower value 0.993 | S. cerevisiae deletion strains, locus YML120C, strain ndi1, stronger effect = lower value 0.985 | S. cerevisiae deletion strains, locus YML124C, strain tub3, stronger effect = lower value 0.99 | S. cerevisiae deletion strains, locus YMR058W, strain fet3, stronger effect = lower value 0.994 | S. cerevisiae deletion strains, locus YMR078C, strain ctf18, stronger effect = lower value 0.981 | S. cerevisiae deletion strains, locus YMR125W, strain sto1, stronger effect = lower value 0.975 | S. cerevisiae deletion strains, locus YMR129W, stronger effect = lower value 0.991 | S. cerevisiae deletion strains, locus YMR205C, strain PFK2, stronger effect = lower value 0.985 | S. cerevisiae deletion strains, locus YMR223W, strain ubp8, stronger effect = lower value 0.993 | S. cerevisiae deletion strains, locus YMR231W, strain pep5, stronger effect = lower value 1 | S. cerevisiae deletion strains, locus YMR307W, strain GAS1, stronger effect = lower value 1.09 | S. cerevisiae deletion strains, locus YNL067W, strain RPL9B, stronger effect = lower value 1.01 | S. cerevisiae deletion strains, locus YNL071W, strain lat1, stronger effect = lower value 0.99 | S. cerevisiae deletion strains, locus YNL128W, strain TEP1, stronger effect = lower value 1 | S. cerevisiae deletion strains, locus YNL209W, strain ssb2, stronger effect = lower value 0.998 | S. cerevisiae deletion strains, locus YNL233W, strain BNI4, stronger effect = lower value 1.03 | S. cerevisiae deletion strains, locus YNL248C, strain rpa49, stronger effect = lower value 1.01 | S. cerevisiae deletion strains, locus YNL250W, strain rad50, stronger effect = lower value 0.978 | S. cerevisiae deletion strains, locus YNL271C, strain bni1, stronger effect = lower value 0.998 | S. cerevisiae deletion strains, locus YNL298W, strain CLA4, stronger effect = lower value 0.987 | S. cerevisiae deletion strains, locus YNL307C, strain MCK1, stronger effect = lower value 0.977 | S. cerevisiae deletion strains, locus YNL322C, strain KRE1 (second series), stronger effect = lower value 0.993 | S. cerevisiae deletion strains, locus YNR049C, strain mso1, stronger effect = lower value 0.975 | S. cerevisiae deletion strains, locus YNR052C, strain pop2, stronger effect = lower value 0.962 | S. cerevisiae deletion strains, locus YOL006C, strain TOP1, stronger effect = lower value 1.27 | S. cerevisiae deletion strains, locus YOL012C, strain htz1 1.05 | S. cerevisiae deletion strains, locus YOL147C, strain pex11, stronger effect = lower value 0.997 | S. cerevisiae deletion strains, locus YOR001W, strain rrp6, stronger effect = lower value 0.997 | S. cerevisiae deletion strains, locus YOR061W, strain CKA2, stronger effect = lower value 0.997 | S. cerevisiae deletion strains, locus YOR069W, strain VPS5, stronger effect = lower value 1.01 | S. cerevisiae deletion strains, locus YOR070C, strain gyp1, stronger effect = lower value 0.99 | S. cerevisiae deletion strains, locus YOR080W, strain dia2, stronger effect = lower value 0.985 | S. cerevisiae deletion strains, locus YOR083W, strain WHI5, stronger effect = lower value 0.995 | S. cerevisiae deletion strains, locus YOR106W, strain vam3, stronger effect = lower value 0.989 | S. cerevisiae deletion strains, locus YOR136W, strain idh2, stronger effect = lower value 0.973 | S. cerevisiae deletion strains, locus YOR144C, strain elg1, stronger effect = lower value 0.975 | S. cerevisiae deletion strains, locus YOR184W, strain ser1, stronger effect = lower value 1.06 | S. cerevisiae deletion strains, locus YOR265W, strain rbl2, stronger effect = lower value 0.983 | S. cerevisiae deletion strains, locus YOR270C, strain vph1, stronger effect = lower value 0.981 | S. cerevisiae deletion strains, locus YOR290C, strain snf2, stronger effect = lower value 0.978 | S. cerevisiae deletion strains, locus YOR316C, strain cot1, stronger effect = lower value 0.987 | S. cerevisiae deletion strains, locus YPL051W, strain arl3, stronger effect = lower value 0.995 | S. cerevisiae deletion strains, locus YPL078C, strain atp4, stronger effect = lower value 0.993 | S. cerevisiae deletion strains, locus YPL106C, strain sse1, stronger effect = lower value 1.01 | S. cerevisiae deletion strains, locus YPL240C, strain hsp82, stronger effect = lower value 0.996 | S. cerevisiae deletion strains, locus YPR119W, strain clb2, stronger effect = lower value 0.989 | S. cerevisiae deletion strains, locus YPR141C, strain kar3, stronger effect = lower value 0.997 | S. cerevisiae deletion strains, locus YPR163C, strain tif3, stronger effect = lower value 0.998 | S. cerevisiae deletion strains, locus YPR167C, strain met16, stronger effect = lower value 0.962 | S. cerevisiae deletion strains, strain wtn01, stronger effect = lower value 1.03 | S. cerevisiae strains, strain wild type, stronger effect = lower value 1.04
